# Laboratory results as given in PubChem BioAssay (Tox21).
# Values joined by “and” are separate entries in the source; they are usually repeats but may differ in a detail not shown here. Equal values may be shown once. Results filed as inconclusive are left out. A call without a number means that no potency is given here. A structure can be active in one record and inactive in another. Active and inactive are the calls of the source. Unless noted, calls follow the shape of the dose curve; as a rule, active = well fitted curve in the direction sought with a large enough effect in the repeat runs; inconclusive = weak or mixed curves; inactive = no such curve, though single readings can be large; an effect the other way counts as inactive or inconclusive.
# How the values were obtained:
# [1] = qHTS assay to identify small molecule antagonists of the androgen receptor (AR) signaling pathway using the MDA cell line in the presence of 0.5 nM R1881 - cell viability counter screen (AID 1259242); also: nearly all actives have a fitted effect of over 45% in size
# How it was run: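 MDA-kb2 cells (MMTV-luciferase, AR/GR responsive) were treated with compounds plus 0.5 nM R1881 (final) for 16 hr at 37C, 0% CO2. Viability was then read in the same wells as live-cell protease fluorescence (CellTiter-Fluor, 30 min).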
# [2] = qHTS assay to identify small molecule HDAC inhibitors (AID 1259364); also: nearly all actives have a fitted effect of over 45% in size; also: potency is read from the fitted curve at half-maximal effect
# How it was run: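 Wild-type HCT-116 cells, plated overnight at 37 C, exposed to compounds 2 hr at 37 C; luminogenic HDAC-Glo substrate then added 30 min at room temperature. Luminescence reports relative endogenous class I/II HDAC activity.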
# [3] = qHTS assay to identify small molecule antagonists of the sonic hedgehog signaling (Shh) pathway - cell viability counter screen (AID 1259367); also: nearly all actives have a fitted effect of over 55% in size; also: potency is read from the fitted curve at half-maximal effect
# How it was run: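 After a 4 hr settling period, 3T3 Gli1-Luc cells were treated with DMSO-dissolved chemicals and conditioned medium, kept 24 hr at 37C in 5% CO2, and assayed for viability by CellTiter-Fluor fluorescence following 1 hr reagent incubation.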
# [4] = qHTS assay to identify small molecule antagonists of the sonic hedgehog signaling (Shh) pathway (AID 1259369; calls by dose curve; also: nearly all actives have a fitted effect of over 45% in size; also: potency is read from the fitted curve at half-maximal effect)
# How it was run: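 NIH/3T3-derived Gli1-Luc reporter cells plated 4 h, dosed with compound, then stimulated with conditioned medium for 24 h at 37 C. Firefly luciferase luminescence read after 30 min with detection reagent at room temperature.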
# [5] = qHTS assay to identify small molecule agonists of the androgen receptor (AR) signaling pathway in the presence of an antagonist - cell viability counter screen (AID 1259379); also: nearly all actives have a fitted effect of over 25% in size; also: potency is read from the fitted curve at half-maximal effect
# How it was run: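 MDA-kb2 cells (MMTV-luciferase, AR/GR), 3,000/well, 5 h attachment, then 3.0 µM nilutamide (final) and compounds at 15 concentrations. Viability by CellTiter-Fluor fluorescence after 16 h at 37 °C, 0% CO2, in the reporter wells.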
# [6] = qHTS assay to identify small molecule agonists of the estrogen receptor beta (ER-beta) signaling pathway - cell viability counter screen (AID 1259380); also: nearly all actives have a fitted effect of over 30% in size; also: potency is read from the fitted curve at half-maximal effect
# How it was run: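 ER-beta-UAS-bla HEK293T cells in medium with 2% charcoal-stripped FBS, pre-incubated 6 hr, then treated 16 hr at 37C. Cytotoxicity read in the same wells by CellTiter-Glo luminescence after 30 min at room temperature.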
# [7] = qHTS assay to identify small molecule antagonists of the estrogen receptor beta (ER-beta) signaling pathway - cell viability counter screen (AID 1259382); also: nearly all actives have a fitted effect of over 55% in size; also: potency is read from the fitted curve at half-maximal effect
# How it was run: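 ER-beta-UAS-bla HEK293T cells in 2% charcoal-stripped FBS medium, treated with compound plus 1 nM 17-beta-estradiol for 16 h at 37C. Viability read by CellTiter-Glo luminescence after 30 min at room temperature in the same wells.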
# [8] = qHTS assay to identify small molecule agonists of the estrogen receptor alpha (ER-alpha) signaling pathway in the presence of an antagonist - cell viability counter screen (AID 1259386);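 also: series mostly up to about 92 µM; cells exposed to compounds for 22 h at 37 °C before the viability read; nearly all actives have a fitted effect of over 30% in size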
# How it was run: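 Cell viability in VM7Luc4E2 cells (endogenous full-length ER-alpha) measured by CellTiter-Fluor fluorescence in the same wells as the luciferase screen. Cells pre-cultured 5 days in charcoal-stripped serum, then treated 22 h with compounds at 15 concentrations plus 10.0nM ICI-182,780.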
# [9] = qHTS assay to identify small molecule HDAC inhibitors - cell viability counter screen (AID 1259365); also: nearly all actives have a fitted effect of over 50% in size; also: potency is read from the fitted curve at half-maximal effect
# How it was run: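 CellTiter-Glo luminescence (30 min, room temperature) reported viability after a 2 h compound exposure at 37 C. Cells: wild-type HCT-116, 1,500 per well, seeded the night before.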
# [10] = qHTS assay to identify small molecule agonists of the sonic hedgehog signaling (Shh) pathway (AID 1259368; calls by dose curve;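 also: NIH/3T3-derived 3T3Gli1-Luc cells carrying a stable Gli1-driven firefly luciferase reporter; series mostly up to about 92 µM; nearly all actives have a fitted effect of over 15% in size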)
# How it was run: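 NIH/3T3-derived 3T3Gli1-Luc cells with stably integrated Gli1-driven firefly luciferase, 2,000 cells/well, compounds added after 4 hr. Incubated 24 hr at 37C, 5% CO2; luminescence read after 30 min with luciferase reagent at room temperature.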
# [11] = qHTS assay to identify small molecule agonists or antagonists of the thyroid stimulating hormone receptor (TSHR) signaling pathway - wild type cell line counter screen (AID 1259384; calls by dose curve)
# How it was run: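 Wild-type HEK293 cells were plated 18 h at 37 C/5% CO2, pin-dosed with compound plus Ro20-1724 medium, held 30 min at room temperature, then given cAMP-d2 and anti-cAMP-cryptate; fluorescence was read after 1 h. Fifteen concentrations, triplicate.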
# [12] = target: Thyrotropin receptor (Homo sapiens) (UniProt P16473); assay: qHTS assay to identify small molecule antagonists of the thyroid stimulating hormone receptor (TSHR) signaling pathway (AID 1259385; calls by dose curve; also: nearly all actives have a fitted effect of over 20% in size; also: potency is read from the fitted curve at half-maximal effect)
# Thyrotropin receptor (Homo sapiens), sequence (P16473 whole entry, looked up): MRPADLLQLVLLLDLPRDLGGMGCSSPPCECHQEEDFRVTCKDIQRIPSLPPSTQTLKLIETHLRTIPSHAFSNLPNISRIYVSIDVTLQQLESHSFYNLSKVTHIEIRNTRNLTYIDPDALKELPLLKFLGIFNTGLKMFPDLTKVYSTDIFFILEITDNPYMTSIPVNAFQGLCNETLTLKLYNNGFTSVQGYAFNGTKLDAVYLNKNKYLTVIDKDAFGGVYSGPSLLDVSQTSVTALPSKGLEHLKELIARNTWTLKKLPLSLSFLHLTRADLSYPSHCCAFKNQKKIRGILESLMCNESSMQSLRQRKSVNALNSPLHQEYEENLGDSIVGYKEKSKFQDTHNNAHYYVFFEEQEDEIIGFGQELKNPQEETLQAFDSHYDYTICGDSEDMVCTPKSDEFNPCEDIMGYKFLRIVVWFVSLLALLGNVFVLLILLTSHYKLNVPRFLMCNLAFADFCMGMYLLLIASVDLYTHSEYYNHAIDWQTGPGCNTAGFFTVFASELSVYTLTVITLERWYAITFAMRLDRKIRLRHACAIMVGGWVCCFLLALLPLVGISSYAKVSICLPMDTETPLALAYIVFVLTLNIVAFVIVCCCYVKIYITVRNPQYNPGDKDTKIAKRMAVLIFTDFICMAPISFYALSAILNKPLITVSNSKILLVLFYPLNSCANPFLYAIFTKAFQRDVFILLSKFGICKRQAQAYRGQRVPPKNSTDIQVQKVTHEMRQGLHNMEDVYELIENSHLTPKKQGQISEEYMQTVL
# How it was run: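 TSHR-HEK293 cells were plated and held 18 h at 37C/5% CO2, then given compound plus Ro20-1724 and stimulated with TSH at 1.5 ng/mL final. After 30 min at room temperature, cAMP was detected with cAMP-d2/anti-cAMP-cryptate (1 h) by fluorescence.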
# [13] = qHTS assay to identify small molecule agonists of the sonic hedgehog signaling (Shh) pathway - cell viability counter screen (AID 1259366); also: nearly all actives have a fitted effect of over 50% in size; also: potency is read from the fitted curve at half-maximal effect
# How it was run: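 Cytotoxicity counter screen: CellTiter-Fluor reagent added after 23 h compound exposure, then 1 h at 37C and fluorescence read. Cells were 3T3 Gli1-Luc, seeded 2,000 per well and dosed 4 h post-plating.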
# [14] = target: Estrogen receptor beta (Homo sapiens) (UniProt Q92731); assay: qHTS assay to identify small molecule agonists of the estrogen receptor beta (ER-beta) signaling pathway (AID 1259377; active = well fitted activation curve with a large enough effect in the signal ratio in the repeat runs, not every such curve was filed as active; the % refers to the signal ratio)
# Estrogen receptor beta (Homo sapiens), sequence (Q92731 whole entry, looked up): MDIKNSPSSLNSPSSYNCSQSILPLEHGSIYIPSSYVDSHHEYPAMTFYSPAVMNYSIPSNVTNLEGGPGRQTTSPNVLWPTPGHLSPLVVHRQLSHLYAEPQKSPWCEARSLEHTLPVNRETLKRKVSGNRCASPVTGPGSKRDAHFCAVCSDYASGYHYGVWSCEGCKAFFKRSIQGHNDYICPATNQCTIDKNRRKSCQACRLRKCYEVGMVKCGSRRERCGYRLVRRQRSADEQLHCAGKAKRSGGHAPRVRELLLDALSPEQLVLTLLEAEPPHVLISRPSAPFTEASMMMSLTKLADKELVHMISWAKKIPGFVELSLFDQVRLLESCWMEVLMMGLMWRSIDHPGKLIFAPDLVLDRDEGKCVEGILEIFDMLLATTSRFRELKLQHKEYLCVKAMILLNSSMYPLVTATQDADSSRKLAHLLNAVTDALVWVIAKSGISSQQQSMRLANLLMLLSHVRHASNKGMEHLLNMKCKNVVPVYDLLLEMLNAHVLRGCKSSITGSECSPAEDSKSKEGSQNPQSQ
# How it was run: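 Ratiometric beta-lactamase FRET read-out came after 2 h substrate loading at room temperature. It followed 16 h compound treatment at 37C of GripTite HEK293T cells carrying a UAS-bla reporter, plated in 2% charcoal-stripped FBS medium.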
# [15] = target: Estrogen receptor beta (Homo sapiens) (UniProt Q92731); assay: qHTS assay to identify small molecule antagonists of the estrogen receptor beta (ER-beta) signaling pathway (AID 1259378; active = well fitted inhibition curve with a large enough effect in the signal ratio in the repeat runs, not every such curve was filed as active; the % refers to the signal ratio; also: potency is read from the fitted curve at half-maximal effect)
# How it was run: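 ER-beta-UAS-bla HEK293T (GripTite) cells in 2% charcoal-stripped FBS medium were preincubated 6 hr at 37C, dosed with compound, then stimulated with 1 nM E2 (final) for 16 hr; beta-lactamase reporter read by B/G FRET fluorescence after 2 hr substrate loading.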
# [16] = target: Estrogen receptor (Homo sapiens) (UniProt P03372); assay: qHTS assay to identify small molecule antagonists of the estrogen receptor alpha (ER-alpha) signaling pathway using the BG1 cell line in the presence of 0.1 nM 17-beta-estradiol (AID 1259244); also: nearly all actives have a fitted effect of over 50% in size; also: potency is read from the fitted curve at half-maximal effect
# Estrogen receptor (Homo sapiens), sequence (P03372 whole entry, looked up): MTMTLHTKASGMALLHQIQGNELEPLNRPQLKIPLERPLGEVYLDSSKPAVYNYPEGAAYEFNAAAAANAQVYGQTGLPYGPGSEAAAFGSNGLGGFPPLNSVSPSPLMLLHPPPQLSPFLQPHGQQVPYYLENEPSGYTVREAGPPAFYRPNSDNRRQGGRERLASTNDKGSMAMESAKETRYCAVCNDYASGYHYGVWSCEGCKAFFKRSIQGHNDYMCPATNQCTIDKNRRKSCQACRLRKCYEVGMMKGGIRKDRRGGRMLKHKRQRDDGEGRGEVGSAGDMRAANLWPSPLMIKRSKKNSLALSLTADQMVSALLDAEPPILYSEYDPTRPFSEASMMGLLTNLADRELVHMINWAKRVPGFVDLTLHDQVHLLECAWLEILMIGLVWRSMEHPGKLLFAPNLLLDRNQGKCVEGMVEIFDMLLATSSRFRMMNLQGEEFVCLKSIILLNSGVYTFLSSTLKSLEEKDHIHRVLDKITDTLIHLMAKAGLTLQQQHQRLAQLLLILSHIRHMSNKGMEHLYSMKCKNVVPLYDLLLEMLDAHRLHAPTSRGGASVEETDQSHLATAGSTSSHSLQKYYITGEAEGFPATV
# How it was run: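 VM7Luc4E2 cells (endogenous full-length ER-alpha, 4×ERE-luciferase), kept 5 days in phenol red-free, charcoal-stripped FBS medium; 4,000 cells/well. Compounds added with 0.1 nM (final) 17beta-estradiol, 22 hr at 37C; luminescence read with ONE-Glo after 30 min.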
# [17] = qHTS assay to identify small molecule phospholipidosis (PLD) inducers (AID 1259344; active = well fitted curve in the direction sought with a large enough effect; an effect the other way counts as inactive or inconclusive; also: potency is read from the fitted curve at half-maximal effect)
# How it was run: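 HepG2 cells grown on collagen I take up LipidTOX Red while exposed to compound for 24 h; after fixation they are imaged at 20x and pit metrics are extracted.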
# [18] = target: Estrogen receptor (Homo sapiens) (UniProt P03372); assay: qHTS assay to identify small molecule agonists of the estrogen receptor alpha (ER-alpha) signaling pathway in the presence of an antagonist (AID 1259383; calls by dose curve; also: nearly all actives have a fitted effect of over 15% in size; also: potency is read from the fitted curve at half-maximal effect; as to activation: top concentration of the series differs between compounds)
# How it was run: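 VM7Luc4E2 cells express endogenous full-length ER-alpha with an ERE-luciferase reporter and were hormone-deprived for 5 days. Compounds at 15 concentrations were added with 10.0nM ICI-182,780 for 22hr at 37C. Luminescence was read with ONE-Glo.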
# [19] = target: Androgen receptor (Homo sapiens) (UniProt P10275); assay: qHTS assay to identify small molecule antagonists of the androgen receptor (AR) signaling pathway using the MDA cell line in the presence of 0.5 nM R1881 (AID 1259243); also: potency is read from the fitted curve at half-maximal effect; nearly all actives have a fitted effect of over 50% in size
# Androgen receptor (Homo sapiens), sequence (P10275 whole entry, looked up): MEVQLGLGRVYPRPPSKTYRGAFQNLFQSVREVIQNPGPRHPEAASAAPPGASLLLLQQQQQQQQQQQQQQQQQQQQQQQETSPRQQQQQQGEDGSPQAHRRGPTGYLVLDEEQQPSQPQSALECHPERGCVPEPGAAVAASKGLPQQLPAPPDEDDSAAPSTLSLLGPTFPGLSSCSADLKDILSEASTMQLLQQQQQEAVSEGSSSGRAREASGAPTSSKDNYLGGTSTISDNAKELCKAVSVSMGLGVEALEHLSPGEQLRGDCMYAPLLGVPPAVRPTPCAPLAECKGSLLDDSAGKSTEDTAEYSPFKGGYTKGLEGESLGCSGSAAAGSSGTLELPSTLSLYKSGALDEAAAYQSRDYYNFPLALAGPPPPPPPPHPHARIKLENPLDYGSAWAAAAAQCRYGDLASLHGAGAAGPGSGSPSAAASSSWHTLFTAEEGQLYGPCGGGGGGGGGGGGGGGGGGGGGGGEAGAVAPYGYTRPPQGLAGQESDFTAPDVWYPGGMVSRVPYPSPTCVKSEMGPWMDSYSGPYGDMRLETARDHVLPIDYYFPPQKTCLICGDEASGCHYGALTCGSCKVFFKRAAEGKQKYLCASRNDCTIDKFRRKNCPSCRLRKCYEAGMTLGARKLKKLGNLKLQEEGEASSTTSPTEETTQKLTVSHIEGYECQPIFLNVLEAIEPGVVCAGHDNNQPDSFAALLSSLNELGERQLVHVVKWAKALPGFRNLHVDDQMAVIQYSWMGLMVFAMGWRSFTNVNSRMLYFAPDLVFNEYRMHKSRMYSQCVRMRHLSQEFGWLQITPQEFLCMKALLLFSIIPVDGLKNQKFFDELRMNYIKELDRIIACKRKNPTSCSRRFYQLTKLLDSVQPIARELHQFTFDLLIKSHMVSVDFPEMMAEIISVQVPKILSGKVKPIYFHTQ
# How it was run: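 MDA-kb2 cells (MMTV-luciferase, responsive to AR and GR) at 3,000/well, rested 5 h at 37C, 0% CO2, then given compounds plus 0.5 nM R1881 (final) for 16 hr. Luciferase read with ONE-Glo after 30 min at room temperature.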
# [20] = target: Androgen receptor (Homo sapiens) (UniProt P10275); assay: qHTS assay to identify small molecule agonists of the androgen receptor (AR) signaling pathway in the presence of an antagonist (AID 1259381; calls by dose curve; also: nearly all actives have a fitted effect of over 15% in size)
# How it was run: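 MDA-kb2 cells carrying MMTV-luciferase (AR/GR responsive), 3,000 cells/well, co-treated with 3.0 uM nilutamide final. Compounds at 15 concentrations, 16 hr at 37C without CO2. Luciferase luminescence read after 30 min with ONE-Glo.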
Compound,Potency [1],Potency [2],Potency [3],Potency [4],Potency [5],Potency [6],Potency [7],Potency [8],Potency [9],Potency [10],outcome [11],Potency [12],Potency [13],Potency [14],Potency [15],Potency [16],Potency [17],Potency [18],Potency [19],outcome [20]
O=c1oc2cc(O)ccc2c2oc3cc(O)ccc3c12,inactive,9.29 µM (active),inactive,13.1 µM (active),inactive,37 µM (active),inactive,inactive,,,,,,,,,,,,
O=C1OC2(c3ccc(O)cc3Oc3cc(O)ccc32)c2ccc(N=C=S)cc21,inactive,inactive,inactive,inactive,,inactive,inactive,,inactive,inactive,inactive,inactive,,,,,,,,
C=CCn1c(=O)n(CC=C)c(=O)n(CC=C)c1=O,inactive,,inactive,,,inactive,inactive,,inactive,inactive,inactive,inactive,inactive,inactive,inactive,,,,,
C#CC1(O)CC[C@H]2[C@@H]3CCC4=CCCC[C@@H]4[C@H]3CC[C@@]21C (stereo not given in full),,inactive,,48.6 µM (active) and inactive,inactive,61.1 µM (active) and 29.8 µM (active),61.1 µM (active) and 26.6 µM (active),inactive,29.8 µM (active),inactive,inactive,inactive,26.6 µM (active),,,inactive,inactive,611 nM (active) and 473 nM (active),,
CN(C)c1ccc(C(=C2C=CC(=[N+](C)C)C=C2)c2ccc(N(C)C)cc2)cc1,,,9.64 µM (active) and 30.6 µM (active) and 10.6 µM (active),1.53 µM (active) and 864 nM (active) and 3.35 µM (active),,10.8 µM (active) and 27.3 µM (active) and 13.3 µM (active),21.6 µM (active) and 27.3 µM (active) and 13.3 µM (active),,13.6 µM (active) and 27.3 µM (active) and 11.9 µM (active),inactive,,,9.64 µM (active) and 30.6 µM (active) and 13.3 µM (active),inactive,27.2 µM (active) and 37.6 µM (active),1.71 µM (active) and 3.86 µM (active) and 3.35 µM (active),inactive,inactive,1.53 µM (active) and 3.44 µM (active) and 1.88 µM (active),inactive
CC[N+](CC)(CC)CCOc1ccc(/C=C/c2ccccc2)cc1,,inactive,inactive,,9.44 µM (active),,inactive,inactive,inactive,inactive,inactive,inactive,inactive,inactive,,13.3 µM (active),inactive,inactive,,
CCCCCCCCCCCCCCCC[N+](C)(C)CC,,inactive,54.6 µM (active) and inactive,6.88 µM (active) and 15 nM (active),48.7 µM (active) and 18.8 µM (active),54.6 µM (active) and 11.9 µM (active),34.5 µM (active) and 23.7 µM (active),inactive,inactive,inactive,inactive,inactive,68.8 µM (active),,,27.4 µM (active) and 26.6 µM (active),inactive,inactive,,
C=CC(=O)Nc1cc2c(Nc3ccc(F)c(Cl)c3)ncnc2cc1OCCCN1CCOCC1,,,7.5 µM (active),1.68 µM (active),0.841 µM (active),23.7 µM (active),inactive,,inactive,inactive,inactive,26.6 µM (active),3.76 µM (active),,,inactive,0.891 µM (active),,7.5 µM (active),inactive
